# Paper doi:10.1101/2025.02.07.636106
# Legend:
# [1] = biological target: Proteasome subunit beta type-4 (UniProt P28070); assay: cross-link between two proteins; co-fractionation; cross-linking mass spectrometry
# AP-2 complex subunit mu = AP-2 complex subunit mu (UniProt Q96CW1); assay: as above
# [2] = biological target: Heat shock-related 70 kDa protein 2 (UniProt P54652); assay: co-fractionation; co-fractionation; cross-linking mass spectrometry
# [3] = biological target: Elongation factor 1-alpha 1 (UniProt P68104); assay: cross-linking mass spectrometry
# Histone deacetylase 2 [4] = biological target: Histone deacetylase 2 (UniProt Q92769); assay: cross-link between two proteins; cross-linking mass spectrometry
# Peregrin = Peregrin (UniProt P55201); assay: as above
# [5] = biological target: Cytochrome b-c1 complex subunit Rieske, mitochondrial (UniProt P47985); assay: as above
# Elongin-A = Elongin-A (UniProt Q14241); assay: as above
# [6] = biological target: Dolichyl-diphosphooligosaccharide--protein glycosyltransferase subunit DAD1 (UniProt P61803); assay: co-fractionation; cross-linking mass spectrometry
# [7] = biological target: Dolichyl-diphosphooligosaccharide--protein glycosyltransferase 48 kDa subunit (UniProt P39656); assay: cross-link between two proteins; affinity purification or IP with mass spectrometry; cross-linking mass spectrometry
# Abl interactor 1 = Abl interactor 1 (UniProt Q8IZP0); assay: co-fractionation; cross-linking mass spectrometry
# Histone deacetylase 1 [8] = biological target: Histone deacetylase 1 (UniProt Q13547); assay: cross-link between two proteins; cross-linking mass spectrometry
# [9] = biological target: Proteasome subunit beta type-7 (UniProt Q99436); assay: cross-link between two proteins; co-fractionation; cross-linking mass spectrometry
# [10] = biological target: 26S proteasome non-ATPase regulatory subunit 7 (UniProt P51665); assay: cross-link between two proteins; cross-linking mass spectrometry
# [11] = biological target: Metastasis-associated protein MTA3 (UniProt Q9BTC8); assay: as above
# [12] = biological target: Methyl-CpG-binding domain protein 2 (UniProt Q9UBB5); assay: as above
# Protein DOP1B = Protein DOP1B (UniProt Q9Y3R5); assay: as above
# [13] = biological target: Transcriptional repressor p66-alpha (UniProt Q86YP4); assay: as above
# [14] = biological target: Transcriptional repressor p66-beta (UniProt Q8WXI9); assay: as above
# [15] = biological target: Tyrosine-protein phosphatase non-receptor type 14 (UniProt Q15678); assay: as above
# Histone deacetylase 1 [16] = biological target: Histone deacetylase 1 (UniProt Q13547); assay: cross-link between two proteins; affinity purification or IP with mass spectrometry; cross-linking mass spectrometry
# [17] = biological target: BTB/POZ domain-containing protein 7 (UniProt Q9P203); assay: cross-link between two proteins; cross-linking mass spectrometry
# [18] = biological target: Paired amphipathic helix protein Sin3a (UniProt Q96ST3); assay: as above
# Histone deacetylase 2 [19] = biological target: Histone deacetylase 2 (UniProt Q92769); assay: cross-link between two proteins; affinity purification or IP with mass spectrometry; cross-linking mass spectrometry
# [20] = biological target: Histone-lysine N-methyltransferase, H3 lysine-36 specific (UniProt Q96L73); assay: cross-link between two proteins; cross-linking mass spectrometry
# Histone H2B type 1-M = Histone H2B type 1-M (UniProt Q99879); assay: as above
# [21] = biological target: KxDL motif-containing protein 1 (UniProt Q9BQD3); assay: as above
# [22] = biological target: Histone-lysine N-methyltransferase 2A (UniProt Q03164); assay: as above
# [23] = biological target: Pre-mRNA-splicing factor CWC25 homolog (UniProt Q9NXE8); assay: as above
# [24] = biological target: Endoplasmic reticulum chaperone BiP (UniProt P11021); assay: as above
# [25] = biological target: B-cell receptor-associated protein 29 (UniProt Q9UHQ4); assay: as above
# [26] = biological target: AP-1 complex subunit mu-1 (UniProt Q9BXS5); assay: co-fractionation; cross-linking mass spectrometry
# [27] = biological target: AP-1 complex subunit sigma-1A (UniProt P61966); assay: cross-linking mass spectrometry
# [28] = biological target: Proteasome subunit alpha type-5 (UniProt P28066); assay: cross-link between two proteins; co-fractionation; cross-linking mass spectrometry
# [29] = biological target: Activity-dependent neuroprotector homeobox protein (UniProt Q9H2P0); assay: cross-link between two proteins; cross-linking mass spectrometry
# [30] = biological target: Guanine nucleotide-binding protein G(i) subunit alpha-3 (UniProt P08754); assay: co-fractionation; co-fractionation; cross-linking mass spectrometry
# [31] = biological target: 26S proteasome regulatory subunit 10B (UniProt P62333); assay: cross-link between two proteins; cross-linking mass spectrometry
# [32] = biological target: Lymphatic vessel endothelial hyaluronic acid receptor 1 (UniProt Q9Y5Y7); assay: as above
# Chain of Histone deacetylase 1 (Q13547 whole entry, the tested form may be a part): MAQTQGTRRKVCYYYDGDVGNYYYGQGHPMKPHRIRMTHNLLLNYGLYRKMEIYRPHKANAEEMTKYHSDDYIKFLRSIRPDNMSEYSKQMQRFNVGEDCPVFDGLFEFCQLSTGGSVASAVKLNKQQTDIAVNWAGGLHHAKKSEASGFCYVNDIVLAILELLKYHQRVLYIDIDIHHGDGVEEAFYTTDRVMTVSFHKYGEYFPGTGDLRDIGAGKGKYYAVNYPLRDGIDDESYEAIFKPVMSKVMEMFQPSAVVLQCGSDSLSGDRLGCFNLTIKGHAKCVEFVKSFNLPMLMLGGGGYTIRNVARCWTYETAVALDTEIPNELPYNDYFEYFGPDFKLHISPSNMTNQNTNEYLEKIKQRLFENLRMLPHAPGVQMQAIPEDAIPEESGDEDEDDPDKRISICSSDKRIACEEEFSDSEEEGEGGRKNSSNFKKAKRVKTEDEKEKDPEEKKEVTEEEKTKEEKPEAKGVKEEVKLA
# Chain of Heat shock protein HSP 90-beta, P08238 (P08238 whole entry): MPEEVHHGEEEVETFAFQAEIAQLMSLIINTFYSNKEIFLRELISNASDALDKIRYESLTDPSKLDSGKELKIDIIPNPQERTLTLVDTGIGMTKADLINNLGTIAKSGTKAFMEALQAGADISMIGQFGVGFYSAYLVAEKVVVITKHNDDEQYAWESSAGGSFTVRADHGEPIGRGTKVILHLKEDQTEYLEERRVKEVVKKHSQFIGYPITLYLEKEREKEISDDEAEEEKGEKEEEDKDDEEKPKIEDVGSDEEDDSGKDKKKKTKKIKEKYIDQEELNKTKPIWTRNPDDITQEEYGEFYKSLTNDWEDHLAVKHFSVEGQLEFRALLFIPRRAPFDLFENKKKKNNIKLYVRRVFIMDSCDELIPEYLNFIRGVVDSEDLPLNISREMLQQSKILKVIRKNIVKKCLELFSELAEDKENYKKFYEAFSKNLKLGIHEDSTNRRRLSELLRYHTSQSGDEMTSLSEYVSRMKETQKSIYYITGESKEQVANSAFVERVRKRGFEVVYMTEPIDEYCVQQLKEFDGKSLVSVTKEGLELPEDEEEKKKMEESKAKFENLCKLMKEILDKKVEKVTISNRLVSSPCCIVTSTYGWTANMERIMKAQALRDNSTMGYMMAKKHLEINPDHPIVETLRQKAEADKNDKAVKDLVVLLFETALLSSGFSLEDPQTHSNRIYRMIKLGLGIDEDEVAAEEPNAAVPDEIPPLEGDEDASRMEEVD
# Chain of Histone deacetylase 2 (Q92769 whole entry): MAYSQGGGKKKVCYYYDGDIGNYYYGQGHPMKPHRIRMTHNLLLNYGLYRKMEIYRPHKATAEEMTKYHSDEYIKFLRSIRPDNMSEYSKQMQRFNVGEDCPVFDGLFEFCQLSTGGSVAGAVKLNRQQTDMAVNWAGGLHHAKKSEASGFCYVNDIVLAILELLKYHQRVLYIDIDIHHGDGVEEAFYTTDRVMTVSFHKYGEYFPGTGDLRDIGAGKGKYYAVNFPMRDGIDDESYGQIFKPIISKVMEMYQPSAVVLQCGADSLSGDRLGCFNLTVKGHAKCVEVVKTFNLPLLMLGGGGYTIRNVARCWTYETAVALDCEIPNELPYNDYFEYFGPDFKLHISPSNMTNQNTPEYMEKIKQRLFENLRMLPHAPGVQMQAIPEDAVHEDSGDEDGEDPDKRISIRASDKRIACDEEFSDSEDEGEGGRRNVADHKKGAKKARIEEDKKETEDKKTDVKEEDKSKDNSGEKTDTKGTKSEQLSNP
# Chain of Dolichyl-diphosphooligosaccharide--protein glycosyltransferase subunit DAD1 (P61803 whole entry): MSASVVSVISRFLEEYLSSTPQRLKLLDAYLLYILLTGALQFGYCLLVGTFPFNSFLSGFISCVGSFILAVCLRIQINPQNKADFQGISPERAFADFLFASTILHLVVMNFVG
# Chain of Proteasome subunit beta type-7 (Q99436 whole entry): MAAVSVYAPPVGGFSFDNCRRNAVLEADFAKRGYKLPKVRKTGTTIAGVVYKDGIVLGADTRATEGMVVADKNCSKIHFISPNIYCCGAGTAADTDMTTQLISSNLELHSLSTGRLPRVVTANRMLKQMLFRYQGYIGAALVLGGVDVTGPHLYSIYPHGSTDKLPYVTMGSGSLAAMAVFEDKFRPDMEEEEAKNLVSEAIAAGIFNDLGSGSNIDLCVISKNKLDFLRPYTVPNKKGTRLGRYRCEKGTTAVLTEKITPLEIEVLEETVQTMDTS
# Chain of AP-1 complex subunit mu-1 (Q9BXS5 whole entry, one chain of several): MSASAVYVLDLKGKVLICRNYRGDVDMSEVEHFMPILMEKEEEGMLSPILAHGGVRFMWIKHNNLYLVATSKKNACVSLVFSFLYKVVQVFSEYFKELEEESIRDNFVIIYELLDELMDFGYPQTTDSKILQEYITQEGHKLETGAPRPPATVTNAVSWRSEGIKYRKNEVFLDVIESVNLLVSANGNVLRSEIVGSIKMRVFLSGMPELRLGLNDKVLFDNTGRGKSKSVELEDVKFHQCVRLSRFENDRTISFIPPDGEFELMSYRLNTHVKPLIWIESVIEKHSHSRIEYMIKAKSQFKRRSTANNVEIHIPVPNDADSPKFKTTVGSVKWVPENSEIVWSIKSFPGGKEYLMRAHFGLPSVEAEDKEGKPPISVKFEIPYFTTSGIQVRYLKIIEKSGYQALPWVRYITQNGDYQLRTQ
# Chain of Protein DOP1B (Q9Y3R5 whole entry): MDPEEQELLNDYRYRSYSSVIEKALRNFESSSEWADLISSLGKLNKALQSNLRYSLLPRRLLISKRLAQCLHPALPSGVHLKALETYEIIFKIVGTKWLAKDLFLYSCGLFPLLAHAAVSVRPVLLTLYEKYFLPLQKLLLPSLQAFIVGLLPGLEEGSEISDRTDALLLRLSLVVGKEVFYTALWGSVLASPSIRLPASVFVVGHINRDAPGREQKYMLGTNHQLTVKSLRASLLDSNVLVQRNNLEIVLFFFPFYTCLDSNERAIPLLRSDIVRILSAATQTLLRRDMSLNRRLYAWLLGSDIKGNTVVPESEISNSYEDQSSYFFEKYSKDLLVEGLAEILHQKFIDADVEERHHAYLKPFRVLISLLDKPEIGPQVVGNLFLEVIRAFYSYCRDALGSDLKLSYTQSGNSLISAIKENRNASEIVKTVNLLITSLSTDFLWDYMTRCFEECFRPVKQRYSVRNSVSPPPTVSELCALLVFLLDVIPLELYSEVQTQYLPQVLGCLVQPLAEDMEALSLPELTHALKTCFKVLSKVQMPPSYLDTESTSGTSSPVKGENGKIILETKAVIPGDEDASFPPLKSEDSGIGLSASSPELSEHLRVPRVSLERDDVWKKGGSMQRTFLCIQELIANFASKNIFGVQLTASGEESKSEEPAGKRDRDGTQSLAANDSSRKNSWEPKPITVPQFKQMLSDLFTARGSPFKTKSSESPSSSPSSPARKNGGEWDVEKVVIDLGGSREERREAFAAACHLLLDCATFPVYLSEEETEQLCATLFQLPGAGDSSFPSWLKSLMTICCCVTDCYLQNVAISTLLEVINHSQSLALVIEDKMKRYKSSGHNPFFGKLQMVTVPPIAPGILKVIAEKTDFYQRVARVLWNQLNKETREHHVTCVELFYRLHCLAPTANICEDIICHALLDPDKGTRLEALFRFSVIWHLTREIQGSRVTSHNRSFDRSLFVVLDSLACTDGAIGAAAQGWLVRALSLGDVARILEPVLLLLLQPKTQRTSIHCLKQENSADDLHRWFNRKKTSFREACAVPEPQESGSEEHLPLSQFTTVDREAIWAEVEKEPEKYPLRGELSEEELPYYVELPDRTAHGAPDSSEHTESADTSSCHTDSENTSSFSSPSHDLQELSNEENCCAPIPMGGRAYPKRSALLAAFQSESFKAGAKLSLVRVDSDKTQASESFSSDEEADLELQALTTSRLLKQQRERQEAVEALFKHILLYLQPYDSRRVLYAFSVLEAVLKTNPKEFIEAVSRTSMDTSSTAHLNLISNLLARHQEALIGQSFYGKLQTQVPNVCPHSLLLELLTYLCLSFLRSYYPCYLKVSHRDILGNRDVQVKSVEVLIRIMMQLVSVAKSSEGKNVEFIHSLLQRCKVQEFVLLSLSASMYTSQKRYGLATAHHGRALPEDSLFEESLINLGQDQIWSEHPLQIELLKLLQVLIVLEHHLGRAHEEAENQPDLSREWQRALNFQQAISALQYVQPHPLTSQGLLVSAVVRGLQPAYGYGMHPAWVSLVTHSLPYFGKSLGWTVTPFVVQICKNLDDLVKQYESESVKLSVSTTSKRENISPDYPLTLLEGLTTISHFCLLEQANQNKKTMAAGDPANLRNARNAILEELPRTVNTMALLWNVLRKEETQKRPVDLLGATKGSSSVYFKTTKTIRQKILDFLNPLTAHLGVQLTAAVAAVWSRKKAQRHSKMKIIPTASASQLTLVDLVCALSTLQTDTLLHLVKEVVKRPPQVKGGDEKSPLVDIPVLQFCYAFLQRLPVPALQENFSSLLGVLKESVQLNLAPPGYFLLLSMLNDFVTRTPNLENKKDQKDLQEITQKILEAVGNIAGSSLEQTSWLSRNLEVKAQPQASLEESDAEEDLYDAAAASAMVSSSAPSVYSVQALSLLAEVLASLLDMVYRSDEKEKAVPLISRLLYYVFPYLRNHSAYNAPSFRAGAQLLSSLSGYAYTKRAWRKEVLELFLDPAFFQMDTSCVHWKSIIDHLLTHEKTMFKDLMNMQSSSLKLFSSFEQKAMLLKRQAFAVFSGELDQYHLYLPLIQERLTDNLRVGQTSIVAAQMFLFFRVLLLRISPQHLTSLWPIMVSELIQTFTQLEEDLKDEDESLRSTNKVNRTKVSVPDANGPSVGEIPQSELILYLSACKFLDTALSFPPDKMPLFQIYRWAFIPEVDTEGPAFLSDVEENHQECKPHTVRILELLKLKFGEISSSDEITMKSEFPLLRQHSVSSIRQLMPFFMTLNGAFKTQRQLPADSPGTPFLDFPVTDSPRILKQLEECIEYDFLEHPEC
# Chain of Proteasome subunit alpha type-6, P60900 (P60900 whole entry): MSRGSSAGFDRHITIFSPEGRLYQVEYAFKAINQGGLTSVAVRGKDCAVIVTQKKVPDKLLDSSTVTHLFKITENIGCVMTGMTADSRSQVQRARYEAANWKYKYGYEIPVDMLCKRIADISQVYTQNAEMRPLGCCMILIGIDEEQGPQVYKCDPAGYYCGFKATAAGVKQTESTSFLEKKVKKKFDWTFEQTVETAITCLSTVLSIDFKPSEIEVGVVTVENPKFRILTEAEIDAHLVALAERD
substance,measurement,setting,value
"Proteasome subunit beta type-1, P20618",listed as a hit,[1],yes
"AP-2 complex subunit alpha-1, O95782",listed as a hit,AP-2 complex subunit mu,yes
"Heat shock 70 kDa protein 6, P17066",listed as a hit,[2],yes
"Heat shock protein HSP 90-beta, P08238",listed as a hit,[3],yes
same,listed as a hit,Histone deacetylase 2 [4],yes
same,listed as a hit,Peregrin,yes
"Putative cytochrome b-c1 complex subunit Rieske-like protein 1, P0C7P4",listed as a hit,[5],yes
"ATP synthase peripheral stalk subunit OSCP, mitochondrial, P48047",listed as a hit,Elongin-A,yes
"Dolichyl-diphosphooligosaccharide--protein glycosyltransferase subunit 2, P04844",listed as a hit,[6],yes
"Calnexin, P27824",listed as a hit,[7],yes
"Cytoplasmic FMR1-interacting protein 1, Q7L576",listed as a hit,Abl interactor 1,yes
"Collagen alpha-5(IV) chain, P29400",listed as a hit,Histone deacetylase 1 [8],yes
"Proteasome subunit alpha type-6, P60900",listed as a hit,[9],yes
"26S proteasome non-ATPase regulatory subunit 12, O00232",listed as a hit,[10],yes
"Metastasis-associated protein MTA1, Q13330",listed as a hit,[11],yes
same,listed as a hit,[12],yes
same,listed as a hit,Protein DOP1B,yes
same,listed as a hit,[13],yes
same,listed as a hit,[14],yes
same,listed as a hit,[15],yes
same,listed as a hit,Histone deacetylase 1 [16],yes
"Secretory carrier-associated membrane protein 3, O14828",listed as a hit,[17],yes
"Histone-binding protein RBBP7, Q16576",listed as a hit,[18],yes
same,listed as a hit,Histone deacetylase 2 [19],yes
"Protein-L-isoaspartate(D-aspartate) O-methyltransferase, P22061",listed as a hit,[20],yes
"Paired amphipathic helix protein Sin3b, O75182",listed as a hit,Histone deacetylase 1 [16],yes
"ADP/ATP translocase 3, P12236",listed as a hit,Histone H2B type 1-M,yes
"Biogenesis of lysosome-related organelles complex 1 subunit 1, P78537",listed as a hit,[21],yes
"Prohibitin 1, P35232",listed as a hit,[22],yes
"Transcriptional repressor p66-beta, Q8WXI9",listed as a hit,[23],yes
same,listed as a hit,Histone deacetylase 2 [19],yes
"DNA/RNA-binding protein KIN17, O60870",listed as a hit,[24],yes
"Proteasome subunit beta type-3, P49720",listed as a hit,[9],yes
"Leucine-rich repeat-containing protein 59, Q96AG4",listed as a hit,[25],yes
"AP-1 complex subunit sigma-1A, P61966",listed as a hit,[26],yes
"AP-1 complex subunit gamma-1, O43747",listed as a hit,[27],yes
same,listed as a hit,[26],yes
"Proteasome subunit alpha type-7, O14818",listed as a hit,[28],yes
"Dolichyl-diphosphooligosaccharide--protein glycosyltransferase subunit 1, P04843",listed as a hit,[6],yes
"ATP-dependent chromatin remodeler CHD4, Q14839",listed as a hit,[29],yes
same,listed as a hit,Histone deacetylase 2 [19],yes
"Methyl-CpG-binding domain protein 3, O95983",listed as a hit,Histone deacetylase 2 [19],yes
"Guanine nucleotide-binding protein G(i) subunit alpha-2, P04899",listed as a hit,[30],yes
"Proteasome subunit alpha type-3, P25788",listed as a hit,[31],yes
"B-cell receptor-associated protein 31, P51572",listed as a hit,[32],yes
